± gives the standard deviation.
Assays:
Experiment in all cases: peptide microarray binding signal (635 nm), min-max normalized on array (fraction of array maximum); higher = stronger binding
Details in all cases: peptide region: H3 20-32
[1] = target: T1, HaloTag-ATRX ADD domain (163-292)
T1 chain: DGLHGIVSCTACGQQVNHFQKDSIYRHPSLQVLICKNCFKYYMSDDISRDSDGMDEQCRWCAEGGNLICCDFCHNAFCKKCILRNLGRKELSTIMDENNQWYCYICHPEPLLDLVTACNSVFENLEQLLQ
Procedure, shortened: (§1)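 Triplicate spots of histone 13-mer peptide–cellulose conjugates with a Cy3 tracer were printed on nitrocellulose and probed for 1 h at 4°C with biotin-labelled HaloTag reader fusions (10 nM to 1 μM) plus streptavidin-Alexa Fluor 647 or rabbit histone antibodies (1:10,000 to 1:2,000) plus anti-rabbit Alexa 647. An Axon GenePix 4000B read the 635 nm channel. Binding signal is the spot-triplicate mean intensity after min-max scaling within each library.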

[2] = target: HaloTag-ING2 PHD (mouse Ing2 200-280)
Procedure, shortened: as §1

[3] = target: anti-H3K4me3 antibody ab8580
Procedure, shortened: as §1

[4] = target: anti-H3K9me3 antibody ab8898
Procedure, shortened: as §1

[5] = peptide modifications: H3R26me1 H3K27me2, binder concentration: 1:2,000 dilution
[6] = peptide modifications: H3R26me1 H3K27me2, binder concentration: 1:10,000 dilution
[7] = peptide modifications: H3R26cit H3K27me3, binder concentration: 1:2,000 dilution
[8] = peptide modifications: H3R26cit H3K27me3, binder concentration: 1:10,000 dilution
[9] = peptide modifications: H3R26cit, binder concentration: 1:2,000 dilution
[10] = peptide modifications: H3R26cit, binder concentration: 1:10,000 dilution
[11] = peptide modifications: H3R26me1, binder concentration: 1:2,000 dilution
[12] = peptide modifications: H3R26me1, binder concentration: 1:10,000 dilution
[13] = peptide modifications: H3R26me1 H3K27me3, binder concentration: 1:2,000 dilution
[14] = peptide modifications: H3R26me1 H3K27me3, binder concentration: 1:10,000 dilution

B1: H3 20-32 L A T K A A Rme Kme2 S A P A T (peptide)
chain: LATKAARKSAPAT
In the case of B1, the “peptide microarray binding signal” value ([1]; peptide modifications: H3R26me1 H3K27me2, binder concentration: 50 nM) is reported as 0.00392 ± 0.00013, the “peptide microarray binding signal” value ([1]; peptide modifications: H3R26me1 H3K27me2, binder concentration: 500 nM) is reported as 0.002619 ± 2.1e-05 and the “peptide microarray binding signal” value ([2]; peptide modifications: H3R26me1 H3K27me2, binder concentration: 10 nM) is reported as 0.00483 ± 0.00013. The “peptide microarray binding signal” value ([2]; peptide modifications: H3R26me1 H3K27me2, binder concentration: 100 nM) was 0.00517 ± 7.1e-05, the “peptide microarray binding signal” value [3, 5] was 0.00176 and the “peptide microarray binding signal” value [3, 6] was 0.00194. For the same binder, the “peptide microarray binding signal” value [4, 5] was 0.00106 ± 2.2e-05 and the “peptide microarray binding signal” value [4, 6] was 0.001211 ± 1.2e-05.

B2: H3 20-32 L A T K A A Rcit Kme3 S A P A T (peptide)
chain: LATKAARKSAPAT
In the case of B2, the “peptide microarray binding signal” value ([1]; peptide modifications: H3R26cit H3K27me3, binder concentration: 50 nM) is reported as 0.00564 ± 0.00031, the “peptide microarray binding signal” value ([1]; peptide modifications: H3R26cit H3K27me3, binder concentration: 500 nM) is reported as 0.00676 ± 0.00027 and the “peptide microarray binding signal” value ([2]; peptide modifications: H3R26cit H3K27me3, binder concentration: 10 nM) is reported as 0.0135 ± 0.00085. The “peptide microarray binding signal” value ([2]; peptide modifications: H3R26cit H3K27me3, binder concentration: 100 nM) was 0.0188 ± 0.00063, the “peptide microarray binding signal” value [3, 7] was 0.0286 ± 0.0025 and the “peptide microarray binding signal” value [3, 8] was 0.0204 ± 0.00089. The “peptide microarray binding signal” value [4, 7] was 0.0791 ± 0.0015 and the “peptide microarray binding signal” value [4, 8] was 0.05 ± 0.006.

B3: H3 20-32 L A T K A A Rcit K S A P A T (peptide)
chain: LATKAARKSAPAT
In the case of B3, the “peptide microarray binding signal” value ([1]; peptide modifications: H3R26cit, binder concentration: 50 nM) is reported as 0.00411 ± 8.3e-05, the “peptide microarray binding signal” value ([1]; peptide modifications: H3R26cit, binder concentration: 500 nM) is reported as 0.00633 ± 0.00025 and the “peptide microarray binding signal” value ([2]; peptide modifications: H3R26cit, binder concentration: 10 nM) is reported as 0.00824 ± 0.00018. For the same binder, the “peptide microarray binding signal” value ([2]; peptide modifications: H3R26cit, binder concentration: 100 nM) was 0.0125 ± 0.00034, the “peptide microarray binding signal” value [3, 9] was 0.00296 ± 0.00035 and the “peptide microarray binding signal” value [3, 10] was 0.00285 ± 6.5e-05. The “peptide microarray binding signal” value [4, 9] was 0.00168 ± 3.3e-05 and the “peptide microarray binding signal” value [4, 10] was 0.00138 ± 1.4e-05.

B4: H3 20-32 L A T K A A Rme K S A P A T (peptide)
chain: LATKAARKSAPAT
With B4 the “peptide microarray binding signal” value ([1]; peptide modifications: H3R26me1, binder concentration: 50 nM) was 0.00408 ± 8.9e-05, the “peptide microarray binding signal” value ([1]; peptide modifications: H3R26me1, binder concentration: 500 nM) was 0.006381 ± 3.8e-05 and the “peptide microarray binding signal” value ([2]; peptide modifications: H3R26me1, binder concentration: 10 nM) was 0.00824 ± 0.00019. The “peptide microarray binding signal” value ([2]; peptide modifications: H3R26me1, binder concentration: 100 nM) was 0.0116 ± 0.00028, the “peptide microarray binding signal” value [3, 11] was 0.00342 ± 0.0002 and the “peptide microarray binding signal” value [3, 12] was 0.00325 ± 0.00018. For the same binder, the “peptide microarray binding signal” value [4, 11] was 0.00187 ± 4.7e-05 and the “peptide microarray binding signal” value [4, 12] was 0.00161 ± 3.1e-05.

B5: H3 20-32 L A T K A A Rme Kme3 S A P A T (peptide)
chain: LATKAARKSAPAT
With B5 the “peptide microarray binding signal” value ([1]; peptide modifications: H3R26me1 H3K27me3, binder concentration: 50 nM) was 0.00668 ± 0.00028, the “peptide microarray binding signal” value ([1]; peptide modifications: H3R26me1 H3K27me3, binder concentration: 500 nM) was 0.019 ± 0.0018 and the “peptide microarray binding signal” value ([2]; peptide modifications: H3R26me1 H3K27me3, binder concentration: 10 nM) was 0.0343 ± 0.0033. The “peptide microarray binding signal” value ([2]; peptide modifications: H3R26me1 H3K27me3, binder concentration: 100 nM) was 0.0417 ± 0.0052, the “peptide microarray binding signal” value [3, 13] was 0.0743 ± 0.016 and the “peptide microarray binding signal” value [3, 14] was 0.0599 ± 0.0085. The “peptide microarray binding signal” value [4, 13] was 0.162 ± 0.016 and the “peptide microarray binding signal” value [4, 14] was 0.0985 ± 0.023.
